From PubChem BioAssay (NCI) come the findings set out here.

This is part of a sample that, as a whole, favours compounds with a hit. Of some 83,000 tested, about 20% had one in any assay.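 Step 1: grow cells in 96-well plates. Step 2: add test compound at a single concentration. Step 3: incubate 48 h. Step 4: record percent growth.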 Activity calls are given as the source filed them.

The subject of the experiment is MDA-MB-435 melanoma. Kind of experiment: NCI-60 one-dose screen, 48 h (100 = growth as untreated, 0 = no growth, -100 = all killed). The following applies: 10 µM unless noted. How it is done:
Growth inhibition of the MDA-MB-435 human Melanoma tumor cell line is measured as a screen for anti-cancer activity. Cells are grown in 96 well plates and exposed to the test compound for 48 hours. Compounds are tested at a single concentration, which is 10^-5 M for most compounds. The reported endpoint is percent growth (GI% or GIPRCNT), where numbers from 0 - 100% represent growth inhibition, and numbers from -100% - 0 represent cell death. For example, a value of 40 represents 60% growth inhibition. A value of 0 means no net growth occurred over the course of the experiment. A value of -40 indicates 40% of cells at the beginning of the experiment died by the end of the experiment. A value of -100 means all cells are dead at the end of the experiment.
NCI-60 Human Tumor Cell Lines Screen was performed using the standard one-dose NCI protocol, which is described in more detail at https://dtp.cancer.gov/discovery_development/nci-60/default.htm.
Compounds with GIPRCNT values below 10 were considered active. Activity score was based on GIPRCNT using the following formula: […]
Score is 0 for GIPRCNT values of 100 or above, 50 for GIPRCNT values of 0, and 100 for GIPRCNT values of -100.
For the compound `Cc1cc(=O)n(C(=O)Nc2ccccc2Cl)c2cc(O)ccc12`, the growth was 104% (inactive).
With `COC(=O)CC[C@H](C)[C@H]1CC[C@H]2[C@@H]3CC[C@@H]4CC5(CC[C@]4(C)[C@H]3CC(=O)[C@]12C)Nc1ccccc1NC5=NC(C)(C)C` (stereo not given in full) the figure was 85.1% (inactive); with `C=CCn1c(SCC(=O)Nc2ccc(C(=O)/C=C/c3ccc(Cl)cc3)cc2)nnc1-c1ccc(Br)cc1`, 26.9% (inactive).
Turning to `O=C1/C(=C\c2ccc3nccnc3c2)SC(=S)N1CCc1ccc(O)cc1`, the growth is 93.2% (inactive).
Regarding `N#CC1=C(N)Oc2c(sc3c(Br)cccc23)C1c1ccc(Cl)cc1` (stereo not given), the growth is -23.2% (active).
For `O=C(CSc1nc2ccc([N+](=O)[O-])cc2[nH]1)Nc1ccc([N+](=O)[O-])cc1` the value was 14.3% (inactive); for `N#Cc1c(-c2ccccc2)cc(-c2ccccc2)n(CCCC(=O)Nc2ccccc2N)c1=O`, -15.6% (active); for `C=CCSc1nnc(NC(=O)CCl)s1`, 90.8% (inactive).
`COc1cc(-c2cncn2-c2ccc(-c3nc4ccc(F)cc4s3)cc2)ccc1F`: the growth is 87.4% (inactive).
For the compound `C#CCOC(=O)/C=C/c1cn(-c2ccccc2)nc1-c1ccc(OC)cc1`, the growth is 107% (inactive).
For `O=C(O)c1cn(C2CC2)c2cc(N3CCN(C(=O)N(c4ccccc4)c4nc(-c5ccccc5)cs4)CC3)c(F)cc2c1=O` the value was 8.3% (active); for `CCC(C)N(CCNc1cc(OC)cc2cccnc12)CC(C)C` (stereo not given), 109% (inactive).
On to `COc1c(C(=O)Nc2ccc(C)c(Br)c2)ccc2ccccc12`, for which the growth is 31.7% (inactive).
With `CCOC(=O)c1nn(-c2ccc(S(N)(=O)=O)cc2)c2nc(C)cc(=O)n12`, the growth was 105% (inactive).
Turning to `CCCCCCCCCCC(CN(CC)CC)C(O)c1ccccc1` (stereo not given), the growth was -25.1% (active).
For `COCCn1cc(-c2nc(-c3cc4cccnc4[nH]3)cs2)c2cc(OC)ccc21` the value was 52.4% (inactive); for `Clc1cc(Cl)c(Cl)c(-c2nnc(SCc3ccncc3Br)o2)c1`, 98.4% (inactive); for `N=C(N)c1ccc(-c2ccc(-c3ccc(Cl)c(Cl)c3)s2)nc1`, 10.8% (inactive).
For `COc1ccc(C(O)c2cc3c(N)c(C(=O)Nc4cccc(Br)c4)sc3nc2C)cc1` (stereo not given) the value was -33.4% (active); for `C=CC(=O)N1CCN(c2cccc(Oc3nccc(Nc4nnc(-c5ccc(Br)cc5)s4)n3)c2)CC1`, -5.55% (active); for `Cc1nc2sc(C(=O)Nc3cccc(Br)c3)c(N)c2cc1C(O)c1ccccc1` (stereo not given), 4.05% (active).
With `Cc1ccc(-c2nc([P+](c3ccccc3)(c3ccccc3)c3ccccc3)c(S(=O)(=O)c3ccc(C)cc3)o2)cc1` the figure was -2.81% (active); with `C=C(C)[C@@H]1CC[C@]2(CO)CC[C@]3(C)[C@H](CC[C@@H]4[C@@]5(C)CC[C@H](NCO)C(C)(C)[C@@H]5CC[C@]43C)[C@@H]12`, -84.5% (active); with `COCCNC(=O)Nc1ccc2nc(-c3cccs3)c(-c3cccs3)nc2c1`, 94.1% (inactive).
Regarding `CC(=O)c1c(C)nc(SCC(=O)Nc2cccc(O)c2)n1-c1ccc(Cl)cc1`, the growth was 84.7% (inactive).
On to `CSc1nnc(-c2cc3c([nH]c4ccccc43)c(-c3cccc(O)c3)n2)n1-c1ccccc1`, for which the growth was -49.9% (active).
In the case of `CC(C)c1ccc(Cc2cnc(NC(=O)c3cc(Br)cs3)s2)cc1`, the growth is -66.9% (active).
Take `COc1ccc(Cc2cnc(NC(=O)c3cc(C)oc3C)s2)cc1`: the growth was 0.623% (active).
For `COc1ccc2c(c1)c(-c1nc(-c3c[nH]c4ccncc34)cs1)cn2C`, the growth is -92.3% (active).
With `CCCCCN1C(=O)/C(=c2\sc3n(c2=O)C2C(NN=3)N(CC)C(=O)N2CC)c2ccccc21` (stereo not given), the growth is -60.1% (active).
With `CCOC(=O)c1ccc(NC(=O)c2nc(-c3cc(OC)c(OC)c(OC)c3)n(-c3ccc(Cl)cc3)n2)cc1`, the growth is 88.9% (inactive).
With `CSc1nc(N)c(NS(=O)(=O)c2ccc(C(C)=O)cc2)c(=O)[nH]1` the figure was 102% (inactive); with `COC(=O)/C=C1/SC(=Nc2cccc(OC)c2)N(CCc2c[nH]c3ccc(O)cc23)C1=O`, 23.5% (inactive); with `Cc1ccc(NC(=O)Cn2cc(CN3CCN(c4ccnc5cc(Cl)ccc45)CC3)nn2)cc1`, 94.5% (inactive).
As to `O=C(Nc1ccc(Oc2cccc(F)c2)c(Cl)c1)c1cccnc1`, the growth is 1.64% (active).
Consider `COC(=O)[C@]1(C)CCC[C@]2(C)[C@H]3C[C@H]4C(C(C)C)=C[C@]3(CC[C@H]21)[C@@H]1C(=O)CC[C@H](OCCC#N)[C@@H]14`, for which the growth is 84.9% (inactive).
For `Nc1c(C(=O)Nc2ccccc2F)sc2nc3c(cc12)CCCC3`, the growth was -7.54% (active).
With `COc1ccc(-c2nc3c(ncc4ccc(=O)[nH]c43)s2)cc1` the figure was 80.6% (inactive); with `CNc1nnc2n(-c3ccccc3)c(=O)c3cnn(-c4ccccc4)c3n12`, 98.2% (inactive).
In the case of `CCn1c(SCC(=O)N/N=C(\C)c2ccc(Cl)cc2)nc2c1c(=O)n(C)c(=O)n2C`, the growth is 100% (inactive).
